# Cy5 interf NS3h – enhances or quenches Cy5 fluorescence in NS3h assay | AID 720488 | fluorescence interference ratio at 100 µM | Cy5-dT15 DNA with NS3h, fluorescence interference; actives lie on both sides; signal over control mean, under 1 quenches | hit rate 6% among 16,000;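 active means compound fluorescence over control fluorescence at most 0.8, a quencher, or at least a set upper limit, an enhancer; inactive means ratio between 0.8 and the set upper limit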
# NS3h inh CB – hepatitis C NS3 helicase inhibition, primary screen; NS3h Cy5-dT15 DNA binding, fluorescence polarization; inhibition, % at 100 µM; hit rate 1.6% among 16,000;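 active means inhibition above the average over every tested compound plus 3 SD, cut at about 40% in these data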
# Numbers stand for hits; 0 = inactive. Sampled rows, rich in hits. Any-hit rate of the full collection: about 7.6%.
SMILES,Cy5 interf NS3h,NS3h inh CB
O=C1C2C(c3ccccc3Cl)OC3(C(=O)c4ccccc4C3=O)C2C(=O)N1c1cccc(C(F)(F)F)c1 (stereo unspecified),0,0
Nc1ccc(NC(=O)c2ccc(Cl)cc2Cl)c(Cl)c1,0.63,0
Cc1cc(C)cc(NC(=O)c2ccc(F)cc2)c1,0,0
O=c1oc(-c2cccnc2)nc2ccccc12,0,0
COC(=O)c1ccccc1NC(=S)NC(=O)/C=C/c1ccccc1,0,0
O=C(c1cccnc1)N(Cc1ccccc1)Cc1ccccc1,0,0
COc1ccc(N(CC(=O)Nc2cc(C)cc(C)c2)S(C)(=O)=O)cc1,0,0
CC1(C)CC(NC(=O)c2ccc(I)cc2)CC(C)(C)N1,0,0
O=C(Nc1ccc(N2CCOCC2)cc1)c1ccc2c(c1)OCCO2,0,0
COC(=O)C(CC(C(=O)OC)C(=O)OC)C(=O)OC,0,0
COc1cc(C=Nc2ccc(S(N)(=O)=O)cc2)ccc1O,0,0
O=C(c1cc(Cl)ccc1Cl)N(Cc1ccccc1)c1ccccn1,0.62,0
CC(C)NC(=O)c1cnn2c1NC(c1ccc(Br)cc1)CC2C(F)(F)F (stereo unspecified),0,0
COc1cccc(NC(=O)c2cc(-c3ccccc3)nc3ccccc23)c1,0,0
O=C(Nc1ccc2oc(-c3cccnc3)nc2c1)c1sc2ccccc2c1Cl,0,0
COC(=O)c1ccccc1NC(=O)COc1ccc(C)c(C)c1,0.628,0
Cc1ccccc1C(=O)Nc1ccc(-c2cnc(-c3ccc(NC(=O)c4ccccc4C)cc3)nc2)cc1,0.75,0
Cc1ccccc1NC1(c2ccccc2Cl)C(=O)c2ccccc2C1=O,0.74,0
COc1ccccc1C(=S)N1CCOCC1,0,0
O=C(O/N=C(\c1ccccc1)c1ccncc1)c1ccc(Br)cc1,0.66,0
O=c1oc(-c2cccs2)nc2sc3c(c12)CCCCC3,0,0
CC(=O)c1ccc(N2C(=O)c3ccc4c5c(ccc(c35)C2=O)C(=O)N(c2ccc(C(C)=O)cc2)C4=O)cc1,0,0
CCOC(=O)C1=C(O)/C(=C/c2cccc(Br)c2)SC1=Nc1ccccc1,0.66,0
COC(=O)c1ccc(C(=O)OC)c(NC(=O)c2c(Cl)cccc2Cl)c1,0,0
CCCc1cc(=O)n2[nH]c(-c3ccc(C)cc3)cc2n1,1.2,0
SMILES,Cy5 interf NS3h,NS3h inh CB
COC(=O)C1=C(C)N(c2ccc(C)c(C)c2)/C(=C\c2ccc(OCC(=O)Nc3ccccc3OC)cc2)C1=O,0,0
CCOc1ccc2nc(SCC(=O)Nc3cccc(C)c3)sc2c1,0.61,0
COc1ccc(-n2nc3cc(C)c(NC(=O)COc4ccccc4C)cc3n2)cc1,0,0
COc1ccc(-c2cn3ccccc3n2)cc1Br,0.79,0
CCOC(=O)c1sc(NC(=O)c2cc3n(n2)C(C(F)(F)F)CC(c2ccc4c(c2)OCO4)N3)c(C(=O)OCC)c1C (stereo unspecified),0,0
O=C(O)c1cccc(Nc2nc(-c3ccccc3)c3cc(Cl)ccc3n2)c1,0,0
O=C(CSc1nnc(-c2ccco2)n1-c1ccccc1)Nc1ccccc1[N+](=O)[O-],0,0
COc1ccc(/C=C2\C(=O)ON=C2C)cc1,0,0
CCOc1ccc(N(CC(=O)NCC(C)C)S(=O)(=O)c2ccc(SC)cc2)cc1,0,0
COCCOC(=O)C1=C(C)N=c2s/c(=C/c3ccccc3OC)c(=O)n2C1c1ccc(OC)cc1 (stereo unspecified),0,0
COc1ccc(OC)c(Cn2c(O)c(C=C3C=CC=N3)c(=O)[nH]c2=O)c1,0,0
COc1cccc(CN2CCN(Cc3ccccc3C(F)(F)F)CC2)c1OC,0,0
CCOc1ccc(C(=O)Nc2ccc(C)cc2[N+](=O)[O-])cc1Cl,0,0
CCC1=NN(C(=O)c2cccc(C)c2O)C(O)(c2ccc(Br)cc2)C1 (stereo unspecified),0.77,0
O=C(NCc1cccs1)c1cnn2c1NC(c1ccc(Br)cc1)CC2C(F)(F)F (stereo unspecified),0.49,0
O=C(CSc1nc2ccccc2o1)OCC(=O)c1ccc(F)cc1,0,0
O=C(c1ccc(F)c2ccccc12)N1CCc2ccccc21,0,0
Cc1ccc(S(=O)(=O)N2CCC(=O)C(C)C2)cc1 (stereo unspecified),0.74,0
CCOc1ccccc1NC(=O)c1c(NC(=O)c2cccs2)sc2c1CCCC2,0,41.3
O=C(N/N=C\c1cccc(Br)c1)C(Oc1ccccc1)Oc1ccccc1,0.78,0
Cc1ccc(NC(=O)CN(c2cccc(C(F)(F)F)c2)S(C)(=O)=O)c(C)c1,0,0
NC(=O)NC(c1ccc(Cl)cc1)c1ccc(Cl)cc1,0,0
CCN(CC)CCNc1ccc(Nc2ccnc3cc4ccccc4cc23)cc1,0.58,0
c1ccc(Cn2c(-c3ccco3)nc3ccccc32)cc1,0,0
CC1CCN(C(=O)CSCc2cccc(Br)c2)CC1,0,0
SMILES,Cy5 interf NS3h,NS3h inh CB
O=C(O)C1C2C=CC(C3CC23)C1C(=O)Nc1ccc(F)cc1 (stereo unspecified),0.69,0
CCC1=NN(C(=O)c2ccncc2)C(O)(c2ccc(Br)cc2)C1 (stereo unspecified),0,0
COc1ccc(C2C(=C(O)c3ccccc3)C(=O)C(=O)N2c2cccc(C)c2)cc1 (stereo unspecified),0,0
O=C1NC(=S)N/C1=C/c1ccc(O)c(Cl)c1,0,0
COC(=O)c1cccc(-c2ccc(C=C3C(=O)N(C)C(=O)N(C)C3=O)o2)c1,0,0
O=C(Nc1cc(C(F)(F)F)ccc1Cl)C(c1ccccc1)c1ccccc1,0.771,0
CNC(=O)OCCc1ccc(-c2ccccc2)o1,0,0
CCCOc1ccc(C2C3=C(CC(C)(C)CC3=O)OC3=C2C(=O)CC(C)(C)C3)cc1OCC,0.78,0
O=C(/C=C/c1ccc(OCc2ccccc2)cc1)c1cccc(Br)c1,0,0
Cc1cc(C)c(-n2c(O)c(C=C3C=Nc4ccccc43)c(=O)[nH]c2=O)c(C)c1,0,0
COc1ccc(CN2CCN(CC3CC4C=CC3C4)CC2)cc1Br (stereo unspecified),0.749,0
O=C(Nc1ccc(Cl)cc1Cl)c1ccccc1F,0,0
CCCOc1ccc(C(=O)Nc2ccccc2C(=O)OC)cc1,0.703,0
O=C1NC(=S)N/C1=C\c1ccccc1,1.2,0
C=CCN1C(=O)/C(=C\c2ccc(C=O)cc2)SC1=S,0,0
CCN1C(=O)/C(=C\c2cccc(OCCOc3cccc(OC)c3)c2)SC1=S,0,0
Cc1ccc(/C=C2N=C(/C=C/c3ccccc3)OC/2=O)s1,0,0
